{"source": "PubChem BioAssay AID488832", "about": "(National Center for Advancing Translational Sciences (NCATS), 2010)", "note": "Records with an inconclusive call do not appear. Activity calls are given as the source filed them. Calls follow the shape of the dose curve; as a rule, active = well fitted activation curve with a large enough effect; inconclusive = small, poorly fitted or top-dose-only effect; inactive = no such curve, though single readings can be large or run the other way.", "data": [{"assay": "Confirmation Concentration-Response Assay for Enhancers of SMN2 Splice Variant Expression for Further Probe SAR", "conditions": "HEK293 SMN2 exon7-luciferase splicing reporter, luminescence, 30-36 h; series mostly up to 46.1 µM", "description": "NIH Chemical Genomics Center [NCGC] NIH Molecular Libraries Probe Production centers Network [MLPCN] MLPCN Grant: R03 MH084179-01 Assay Submitter (PI): Elliot Androphy NCGC Assay Overview: Spinal muscular atrophy (SMA) is caused by insufficient levels of the survival motor neuron protein SMN. The SMN locus on chromosome 5q13 contains two inverted copies of SMN called SMN1 and SMN2 which are 99% identical at the amino acid level. SMN1 is a fully functional protein and SMN2 skips exon 7 90% of the time. Skipping of exon 7 produces non-functional protein product. 10% of the SMN2 protein includes exon 7 and is fully functional. In the SMA disease state, mutations in the SMN1 locus are the cause of the disease state. Because only 10% of SMN2 is of the fully functional form, it is not sufficient to overcome the deficiency produced by the loss of the SMN1 product. A therapy that either increase the amount of SMN2 product made or to increase the inclusion of exon 7 has been proposed for the treatment of SMA. We have designed an assay to identify small molecules that can increase the amount of functional SMN2 product by appending a luciferase reporter gene after the native SMN2 gene, such that inclusion of exon 7 in the expressed product places the luciferase sequence in frame, thus generating functional luciferase enzyme.\nNCGC Assay Protocol Summary: This screen utilizes a luciferase reporter gene assay, combining the promoter with the major portion of the native SMN2 cDNA (exons 1 -7, intron 8 , exon 8 fused to luciferase) stably expressed in HEK293 cells. Compounds that increase luciferase signal presumably enhance expression of the functional SMN2 splice variant. Passaging media contained DMEM w/ glutamax (+phenol red) 10% FCS, 1x pen/strep, 200 ug/ml hygro, 1x sodium pyruvate. Assay media contained DMEM w/ glutamax (-phenol red) 10% FCS, 1x pen strep, 1x pyruvate Sequence, Parameter, Value, Description (1) Cells, 5 uL, 2000 cells/well, 1536 TC treated White solid bottom plate (2) Time, 10-12 hours, 37C 5% CO2 (3) Compound, 23 nl, MLSMR Library (4) Control Compound, 23 nL, Sodium butyrate st 4.5mM (final) conc (5) Time, 30-36 hours, 37C 5% CO2 (6) Reagent, 3 ul, One Glo (TM) from Promega (7) Time, 5-15 minutes, Room temp (8) Detector, Viewlux: luminescent read, 60 second integration, high speed 2x binning Keywords: Spinal muscular atrophy, SMA, SMN2, high throughput screening, MLSMR, MLPCN, NIH Roadmap, qHTS and NCGC", "values": [{"smiles": "CN(C)c1cccc(-c2cnc(N3CCC(C(N)=O)CC3)s2)c1", "Potency": "0.0244 µM (active)"}, {"smiles": "CNC(=O)C1CCN(c2nc(-c3ccc(Br)cc3)cs2)CC1", "Potency": "4.87 µM (active)"}, {"smiles": "CC(C)(C)c1ccc(-c2csc(N3CCC(C(N)=O)CC3)n2)cc1", "Potency": "2.74 µM (active)"}, {"smiles": "NC(=O)C1CCN(c2nc(-c3ccccc3[N+](=O)[O-])cs2)CC1", "Potency": "15.4 µM (active)"}, {"smiles": "CCOC(=O)C1CCN(c2nc(-c3ccc(Br)cc3)cs2)CC1", "Potency": "4.87 µM (active)"}, {"smiles": "CCOc1ccc(-c2csc(N3CCC(C(N)=O)CC3)n2)cc1", "Potency": "3.07 µM (active)"}, {"smiles": "NC(=O)C1CCN(c2ncc(-c3ccc(Br)cc3)s2)CC1", "Potency": "0.218 µM (active)"}, {"smiles": "Brc1ccc(-c2csc(N3CCNCC3)n2)cc1", "Potency": "inactive"}, {"smiles": "O=C(c1ccccc1)N1CCN(c2nc(-c3ccc(Br)cc3)cs2)CC1", "Potency": "inactive"}, {"smiles": "CN(C)c1cccc(-c2nc(N3CCC(C(N)=O)CC3)ncc2F)c1", "Potency": "0.345 µM (active)"}, {"smiles": "NC(=O)C1CCN(c2nc(-c3ccc(C(F)(F)F)cc3)cs2)CC1", "Potency": "0.867 µM (active)"}, {"smiles": "NC(=O)C1CCN(c2nc(-c3cccc4ccccc34)cs2)CC1", "Potency": "inactive"}, {"smiles": "NC(=O)C1CCN(c2ncc(-c3cccc(N4CCOCC4)c3)s2)CC1", "Potency": "1.94 µM (active)"}, {"smiles": "NC(=O)C1CCN(c2nc(-c3ccc(N4CCCCC4)nc3)cs2)CC1", "Potency": "3.45 µM (active)"}, {"smiles": "N#Cc1ccccc1-c1csc(N2CCC(C(N)=O)CC2)n1", "Potency": "inactive"}, {"smiles": "CN(C)c1cccc(-c2ccnc(N3CCC(C(N)=O)CC3)n2)c1", "Potency": "0.688 µM (active)"}, {"smiles": "NC(=O)C1CCN(c2nc(-c3ccc(N)cc3)cs2)CC1", "Potency": "inactive"}, {"smiles": "NC(=O)C1CCN(c2ncc(-c3ccc4c(c3)OCCCO4)s2)CC1", "Potency": "0.0307 µM (active)"}, {"smiles": "NC(=O)C1CCN(c2nccc(-c3ccc4c(c3)OCCO4)n2)CC1", "Potency": "1.09 µM (active)"}, {"smiles": "NC(=O)C1CCN(c2ncc(Br)s2)CC1", "Potency": "inactive"}, {"smiles": "NC(=O)C1CCN(c2nc(-c3ccc4c(c3)OCO4)cs2)CC1", "Potency": "1.37 µM (active)"}, {"smiles": "NC(=O)C1CCN(c2ncc(-c3ccc4c(c3)OC(F)(F)O4)s2)CC1", "Potency": "0.194 µM (active)"}, {"smiles": "NC(=O)C1CCN(c2ncc(-c3cccc(N4CCCC4)c3)s2)CC1", "Potency": "0.345 µM (active)"}, {"smiles": "NC(=O)C1CCN(c2ncc(-c3ccc4c(c3)OCCO4)s2)CC1", "Potency": "0.0867 µM (active)"}, {"smiles": "NC(=O)C1CCN(c2ncc(-c3cccc(F)c3)s2)CC1", "Potency": "1.94 µM (active)"}, {"smiles": "CN(C)c1cccc(-c2ncc(F)c(N3CCC(C(N)=O)CC3)n2)c1", "Potency": "2.44 µM (active)"}, {"smiles": "NC(=O)C1CCN(c2nc(-c3cccc4sc5ccccc5c34)cs2)CC1", "Potency": "13.7 µM (active)"}, {"smiles": "O=C(O)C1CCN(c2ncc(-c3ccc4c(c3)OCCCO4)s2)CC1", "Potency": "0.0087 µM (active)"}, {"smiles": "O=S(=O)(c1ccccc1)N1CCN(c2nc(-c3ccc(Br)cc3)cs2)CC1", "Potency": "inactive"}, {"smiles": "NC1CCN(c2nc(-c3ccc(Br)cc3)cs2)CC1", "Potency": "1.94 µM (active)"}, {"smiles": "NC(=O)C1CCN(c2nccc(Cl)n2)CC1", "Potency": "inactive"}, {"smiles": "CC(C)Oc1ccc(-c2csc(N3CCC(C(N)=O)CC3)n2)cc1", "Potency": "3.87 µM (active)"}, {"smiles": "NC(=O)C1CCN(c2nc(-c3ccc4c(c3)CCO4)cs2)CC1", "Potency": "12.2 µM (active)"}, {"smiles": "CC(=O)N1CCN(c2nc(-c3ccc(Br)cc3)cs2)CC1", "Potency": "2.44 µM (active)"}, {"smiles": "c1c[nH]c(C2CCN(c3ncc(-c4ccc5c(c4)OCCCO5)s3)CC2)n1", "Potency": "2.18 µM (active)"}, {"smiles": "NC(=O)C1CCN(c2nc(-c3ccc(Cl)cc3)cs2)CC1", "Potency": "1.09 µM (active)"}, {"smiles": "O=C(NCCCc1ccccc1)C1CCN(c2nc(-c3ccc(Br)cc3)cs2)CC1", "Potency": "inactive"}, {"smiles": "Nc1nc(N)c2c(OCC3CCN(Cc4ccccc4F)CC3)cccc2n1", "Potency": "inactive"}, {"smiles": "CN(C)c1cccc(-c2cnc(N3CCC(C(N)=O)CC3)nc2)c1", "Potency": "0.547 µM (active)"}, {"smiles": "NC(=O)C1CCN(c2ncc(Br)cn2)CC1", "Potency": "inactive"}]}]}
